Over roughly 59,000 sequences, the read-out has its median near -0.00055; the lowest 2% begin near -2. The sample as a whole holds a higher share of the lowest values than the screen did.
Assay: Identification of proteins required for the processing of the EWS-FLI1 nascent transcript;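 note: robust z of luciferase light less the median z of siRNAs with the same seed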
Settings: TC32 Ewing sarcoma NR0B1-luc vs CMV-luc (EWS-FLI1 target promoter against control promoter), 48 h; screened at 20 nM (by protocol)
Experimental: Ewing sarcoma (ES) cells depend on the EWS-FLI1 fusion transcription factor for cell survival. Using an assay of EWS-FLI1 activity and genome-wide siRNA screening we have identified proteins required for the processing of the EWS-FLI1 nascent transcript. Parallel genome-wide siRNA-mediated RNAi screens were conducted in Ewing sarcoma TC32 cell lines expressing a luciferase (luc) reporter protein driven by either the promoter of the EWS-FLI1 target gene NR0B1 (TC32-NR0B1-luc) or the CMV promoter (TC32-CMV-luc). Luciferase activity was assessed 48 hours post siRNA-transfection.
Twenty microl of serum-free media containing Lipofectamine RNAiMax (0.05 microl) was added to wells containing siRNA (0.8 pmol). Lipid and siRNA were allowed to complex for 45 min at ambient temperature before addition of 600 cells in RPMI-1640, 20% FBS to yield final transfection mixtures containing 20 nM siRNA in RPMI-1640, 10% FBS. Luciferase expression was measured using OneGlo (Promega, Madison, WI). The genome-wide screening campaign was conducted using Ambion's human genome library version 4.1 (Ambion, Austin TX). This library targets approximately 21000 human genes, three siRNAs per gene. Each siRNA is arrayed in an individual well of a 384-well plate. Parallel transfections were conducted in TC32-NR0B1-luc and TC32-CMV-luc cell lines and luciferase expression (OneGlo, Promega) was assayed 48 h later on a PerkinElmer Envision 2104 Multilabel plate reader (PerkinElmer, Waltham, MA). Qiagen's AllStars Negative control was incorporated on all screening plates for normalization (16 wells per plate). Qiagen, Germantown, MDsiGL4 was incorporated as a positive transfection control (16 wells per plate) on all plates. […] The raw luciferase data for the NR0B1- and CMV-luc screens were normalized and z-score-MAD transformed using standard methods (Chung et al., 2008). The miRNA-like seed sequence of every siRNA was determined and the median z-score for all siRNA sequences with the same seed sequence was calculated. This z-score was subtracted from the z-score associated with each siRNA with that seed sequence to generate a seed-adjusted z-score value (Z) that was used when the results for the three siRNAs corresponding to each gene were compared (Marine et al., 2012)

Sequence | seed-corrected z-score
ACUAGGAUCACGACUUUCC against SLC30A9 | -0.286
UGACUGUAAACAGAGGCGG against SSR4 | -0.396
AUCUGAGUGGAAAAAGUCC against AHNAK2 | 0.0875
UCCACGAAUAGCAAGUUGC against H2AFZ | 0.129
AUCUGUAUUCUCACUAUAG against TTC23 | -1.15
AACUUUACCAGUCACACUC against SMNDC1 | -2.31
UCGCUGAUCAGCAUGACCU against ITFG2 | -0.4
UUAAUAAGACUUCAAGAUG against MYOCD | 0.454
AAAAACAACAGAAGCAUGC against TSPAN8 | 0.399
AAACAGAAGAGGGAGUGGG against LINC01567 | -2.3
UAUUCUUCAUUGGUAUCCC against TMEM27 | -0.429
UUCAUGACUCUUGCAUUCC against ZNF473 | -0.227
UUCUCAGAAACUGCACGGC against SYNGR4 | 0.497
UGUUGAUAAGUUACCAUCC against GPCPD1 | 0.968
UUCAGUUGAAUUCCAAAGG against ARHGAP28 | 0.997
UAAAGAUGCAGAUAAUAAC against NMUR1 | 0.231
UUUCGCUAAGCUGCUCUUC against AQP9 | -0.131
UUCUGAACCUUCGCAGUGC against PPP1R3B | 0.0534
UGACUAAGAACUGUAUCCC against CC2D2B | -2.16
UAGUUCAUAAUCCAAGUCC against COL6A3 | 0.0612
AUGUCCUUAAAUUCACUCU against GJB2 | -2.43
UUCUUACCAGUGUUGAUGG against KIF11 | -2.21
UAAUGCAUCUUCAAAAUUC against LOC730338 | 0.94

Sequence | seed-corrected z-score
UCUGGGUACAAUCUGGUGU against CHCHD10 | -2.26
AAAGUAUAAUGGAUGUAUC against GNAI1 | -0.47
UUUCUAACAUAGGAUGCCG against PRKAR1A | -0.515
ACCUCUGCAUCUCUUGUUC against TCF23 | -2.43
UAAUGUCCAAGAUGGUCAC against CELSR1 | 0.481
UGUUGUACCACUGUCAGAG against PPM1G | -0.406
AGUUAUAUCAGUCGUGAUC against FERMT2 | 0.187
UUCUCUUCAACAAGUGACA against C6orf201 | -2.08
AAAGAAGUAGAGGUAGGAC against OR6T1 | 0.724
UUAUUAGAGAGAAAAGCAC against PRAC1 | 0.7
UACGUGAGCUUGUACAGCC against MTTP | -0.0803
UGAGUUUCUUCUCCGUUCU against C11orf97 | -3.81
AGUGUAACAGACAUCAUGC against DLAT | -0.966
UAGUAUCAAAUAUCCAGAC against TMEM60 | 0.0266
AGAGUGUCAAGCAGCAUGG against EEF1A1P33 | -2.33
AGUUCAUUAAAUAAGGUCC against TMEM33 | 0.17
AUGGUGACAAUUGAACUCC against IGF1R | -1.36
AAAGGGACGCUCAACCACC against HIST1H4K | -1.31
UUCAAUCAGAUCGAAGAGC against CLK2 | 0.0394
UUAGAAGCCCGCGUGAUGU against HS6ST3 | 0.236
UUAGCGGACGGAGGAAUUG against IDH3G | 0.0869
UUGCCUAUCUGGUUGAUGG against MATN1 | -0.472
UCUGAGUUUUGAGCUGUCC against MST1R | -0.112

Sequence | seed-corrected z-score
UAUAUCACCAUAUAAUCAC against ADRA2B | -0.259
UACACUAGCAGUGACCAUG against MBOAT1 | 0.0459
AAACCAAGUAGCUUGAUGU against LOC647275 | 0.229
UACGAUAUCAGCAUUGCAG against CNOT6 | 0.29
UGGGUUCCCAGUAACACUC against RPRD2 | -0.107
UAUUUGGGUGGUUCAGUUG against NEK6 | -0.0182
UCCCUGACAACUCCAGGGU against CLDN9 | 0.379
AAAGUAAAGAUAUGCGUGU against TBX21 | 1.07
UGACAUUCCAAGGUUGUAG against TAS2R60 | 0.323
UUACGAAUGACAUCCUUUG against CKAP5 | -2.84
AUCUUCAAUACUUGAAUCU against LINC00467 | -0.368
GUCAGGUAGAAGACCACAC against MRGPRG | -2.24
UUUACGUCCAAAGUAGCAC against SEC23B | -0.0983
UUUGGUGAUAGGGUGCUCG against C5orf60 | -3.47
AAUGUGGUUGAGCUGAUCC against MAPK3 | -2.13
UGACUGUUGCUCCACUUCC against SH2D3A | -0.425
UGAGUCAAUGAUGCGCUUC against SFN | 2.54
UCUGGAUUAUGGGUAGGCC against CHTOP | -1.42
UUGCGUUCAGGAAUAUCCG against MARK3 | 0.476
ACCUUUUUCACUUCUACAC against 2-Mar | -0.43
UUUAUCCUCAAAACUCUCC against C6orf10 | 0.952
UACUGUAUAGGAAACGAUC against ESPL1 | -0.0398
UUCAUUAAGAAGCACCUGG against NDFIP2 | 0.91

Sequence | seed-corrected z-score
UAAUGUAACUACUUCCAUC against TM2D1 | -0.144
UUACGUAUGCACCAUUUGC against SLC35D1 | 0.196
CGCGUACUGACGGAAACAC against RPS29P3 | 0.649
AUGAUGUUCACGAUGAUGG against SYT7 | -2.72
UUUUAUUCUUUCGCUUUUU against MEAF6 | -1.39
UGAGGCUCCAGUUUCAGGC against SLC3A2 | 1.53
AAAGUUGCUACAGCUGUCA against SH3BP5 | -2.12
UACAUGCUCCGCACAGUCC against NOTCH1 | -0.17
UGAACCACCAGGGUAUACG against CDH1 | 1.03
UAAGUUGCAUGCCUGGUCA against RIMKLA | -3.91
UUGACAGUUUCCAUCAGGC against PLIN3 | 0.105
UAUAGAUCAACAAAAAUAC against TRMT112 | 0.21
AUCCUCACCAUGGACAACG against CELA3A | -0.518
UGAAGGGAUAGUUUCUCUG against FZD10-AS1 | -0.829
AAACCUUCCGGUUUAGAUG against KCNH5 | -0.00192
UCAUCAUCUAAUAAAGUCC against MRO | -3.11
UAUGGUUAGAAGAUAUCCC against IDS | 1.1
UUUCUCAUCACUAGAAGUC against PPIH | -0.684
AUACGUAUCCCGGACGCAG against SLC25A47 | 2.25
UAAGGUAAUGAUUACCACC against RBKS | -0.288
UUAUCAAUUAGAGGAUAAC against B3GALNT1 | 0.214
UAGGCGACGCCCUUUUUCU against H3.X | -0.0707
UCCAGGUCAAGGGUAACGG against KIF7 | -0.853

Sequence | seed-corrected z-score
UUCACGAGUAGAGAUGUGG against ULK4 | -0.0896
UUCUUAUAUGUAGUACGGG against ZNF506 | -0.657
UGUUGUCAAAGAGUGAUUC against SLC2A13 | -2.46
UAGUGCUUAUCCUAGAAUC against KLK8 | 0.915
UUCUUGAAAUCCAACCACC against ACSM6 | 0.592
UAGUUGUCGACGAGCACGC against MUC5AC | -2.79
AUCGCGAACACUAACGUAC against SUB1 | -0.141
AGCCUUAGACGUGCAGUUG against RPL36AP31 | -2.33
UGUCCAUGAAAUUUCUCUG against ARL2BP | 1.12
UAAUAUCCGGUAAGAAUCC against DDB2 | -0.365
UCAUUUUGAAUUGAAGAUG against FAM76A | 0.228
AACUGUCAAUGGUUGAAGC against FCGR2A | -0.901
UUUUCUCUCGUAUUAAUUG against GSDMB | 0.329
UCUCUUGAGAGCGCGGUUG against RGS8 | 1.31
AAAGGUGCAGAAGUUCUGU against LOC646484 | -1.37
UUUCUUCCAACGCAGUCUG against MRPS23 | -2.67
AGCUGUAGCACCAUCAACG against OR7G3 | -1.26
UACGUAGUCGUCAUCAUCU against FAM83G | -0.453
UCAUAGUCGAUCACCACUG against COL23A1 | -0.458
UAAUUGACCUGUACGCUCG against GATM | 0.156
UAAUGUCCCAAUCGUAUUG against UXS1 | 0.872
UACUGUCGAACUUUGCCUG against HEPH | -1.6
AAAGUUGCGGAAGCUGAUG against LRP3 | -2.42

Sequence | seed-corrected z-score
UCAGAGCACAGAUCGGGAC against DUSP2 | 0.227
AAACGGUCCAGGUAAUUCA against CCND2 | -1.57
AUCGGCAAAGUAAUUCUGG against NECAB3 | 0.533
UUAAUGGUGACCUUGACCU against C19orf47 | -0.413
UUGCGGGUGACAAUCUCCC against CROCC | 0.165
UGUGGUAUUUAGUUGUUCG against PRMT2 | -0.735
UAUAUCUGCAACACGGUGG against SND1 | 0.153
UCAGUUUACCUGAGAAGCC against C22orf39 | -0.529
UUUGGUAAACUUCUGACUC against AFP | 0.408
UAGAAUGUCAGUUGGUUCC against MID1IP1 | 0.366
UAUCUUUUCCCAGUUGGAC against MSRB3 | -2.11
AAAGUUUUCCCUUAUGAUG against MYADML2 | 0.381
UAAAUUUGCCCUGCUCUUG against OR2B11 | 0.408
AAAUAUAUAGGGCAUCCAG against PLEKHM1P1 | 0.174
UCUAUGUCUCAGGUACUGC against CCDC15 | 0.12
AUGGUUGCGGUAGAAGACG against PHYHIP | 0.484
UUAAUGGGAAGUUCUGGUG against ALG8 | -0.153
UAUCUAAAGAGACCCUGUC against YPEL1 | 1.06

Reference: PubChem BioAssay AID1159506 (National Center for Advancing Translational Sciences (NCATS), 2015)
